Measured values as given in PubChem BioAssay AID2158 (National Center for Advancing Translational Sciences (NCATS), 2009).
Inconclusive results are not listed. The source made the active and inactive calls. Calls come from the whole dose curve; as a rule, active = well fitted inhibition curve with a large enough effect; inconclusive = small, poorly fitted or top-dose-only effect; inactive = no such curve, though single readings can be large or run the other way.
Note: nearly all actives have a fitted effect of over 40% in size.
Potency is the fitted concentration of half-maximal effect.
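Throughout, for activity change, negative = inhibition: plate controls were uninhibited enzyme control for no effect and buffer wells lacking enzyme for full effect.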

These molecules were tested against Cruzipain (Trypanosoma cruzi) (UniProt P25779) (assay: Confirmation qHTS Assay for Inhibitors of Cruzain). Details: purified cruzain, Z-FR-AMC fluorescence, 0.01% Triton.
Sequence of Cruzipain (Trypanosoma cruzi) (P25779 123-467 limits assumed): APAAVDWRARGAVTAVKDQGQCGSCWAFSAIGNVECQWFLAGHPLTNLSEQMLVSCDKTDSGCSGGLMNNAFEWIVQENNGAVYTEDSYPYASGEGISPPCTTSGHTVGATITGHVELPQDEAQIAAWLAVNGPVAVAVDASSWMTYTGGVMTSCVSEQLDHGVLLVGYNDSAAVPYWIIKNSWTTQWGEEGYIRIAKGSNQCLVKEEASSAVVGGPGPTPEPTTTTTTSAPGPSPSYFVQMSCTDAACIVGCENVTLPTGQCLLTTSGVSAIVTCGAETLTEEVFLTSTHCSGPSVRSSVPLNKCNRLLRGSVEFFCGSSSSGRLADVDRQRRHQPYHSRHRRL
Procedure, shortened: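 Purified cruzain, 1.5 nM, pre-incubated 15 min at room temperature with compound in 100 mM sodium acetate pH 5.5, 5 mM DTT, 0.01% Triton X-100. Then 2 uM Z-FR-AMC added; AMC fluorescence (ex 360/em 450 nm) increase over 60 s gave reaction progress.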
With `Cc1cc(OCCn2c(CCNC(=O)C3CCCCC3)nc3ccccc32)ccc1Cl` the Potency was 1 µM (active).
`C=CC(C)(C)c1[nH]c2ccccc2c1C1=C(O)C(=O)C(c2c[nH]c3c(CC=C(C)C)cccc23)=C(O)C1=O` was tested, and the Potency was 25.1 µM (active).
In the case of `N#CN1CCC(N[S+](=O)([O-])c2cccc(F)c2)CC1`, the activity change, negative = inhibition is reported as -1.96% (inactive).
With `CCSc1nnc(NC(=O)/C=C/c2ccc3c(c2)OCO3)s1` the activity change, negative = inhibition was -48.4% (inactive).
With `CN(C)CCCNS(=O)(=O)c1ccc(N2CCC(c3ccc(Cl)cc3)=N2)cc1` the activity change, negative = inhibition was -28.4% (inactive).
`N#Cc1nc(NCCCCO)nc(Nc2ccccc2)n1` was tested, and the Potency was 0.891 µM (active).
With `CC(C)(C)OC(=O)Cc1nnc(C(C(=O)OCc2ccccc2)c2ccccc2)s1` (stereo not drawn) the activity change, negative = inhibition was -12.2% (inactive).
For `CCn1nc(-c2ccc(C)cc2)nc2c(=O)n(C)c(=O)nc1-2`, the Potency was 2.82 µM (active).
With `CCCN(CCC)c1nc(C#N)nc(N(CCC)CCC)n1` the Potency was 3.55 µM (active).
`Cc1ccc(Cn2c(CCNC(=O)c3cccc(C)c3)nc3ccccc32)cc1` was tested, and the Potency was 2.82 µM (active).
`Cc1ccc(C(=O)NCC(=O)OC(C(=O)Nc2cc(C(F)(F)F)ccc2Cl)c2ccccc2)cc1` (stereo not drawn) was tested, and the Potency was 7.94 µM (active).
For `COc1cccc(C)c1NC(=O)C(OC(=O)CNC(=O)c1ccccc1)c1ccccc1` (stereo not drawn), the Potency was 25.1 µM (active).
For `COc1cc(NC(=O)C(OC(=O)CNC(=O)c2ccccc2)c2ccccc2)c(OC)cc1Cl` (stereo not drawn), the Potency was 11.2 µM (active).
`CCn1cnc2c(Nc3ccc(CCC(=O)N=C(N)N)cc3)nc(C#N)nc21` was tested, and the Potency was 35.5 µM (active).
In the case of `O=C(NNC(=O)c1nc2ccccc2[nH]1)OCc1ccccc1`, the activity change, negative = inhibition is reported as -7.65% (inactive).
`O=C(COC(=O)CNC(=O)C1CCCCC1)Nc1ccc2ccccc2c1` was tested, and the Potency was 12.6 µM (active).
For `N#CN1CCC(NS(=O)(=O)c2cccc(C(F)(F)F)c2)CC1`, the activity change, negative = inhibition was 0.31% (inactive).
For `CCn1cnc2c(NCc3cccnc3)nc(C#N)nc21`, the activity change, negative = inhibition was -4.84% (inactive).
In the case of `COc1ccc(C(=O)NCC(=O)OCC(=O)c2ccc3ccccc3c2)cc1`, the Potency is reported as 15.8 µM (active).
`CCC(C)NC(=O)c1ccc2nc(-c3ccco3)c(-c3ccco3)nc2c1` (stereo not drawn) was tested, and the Potency was 7.08 µM (active).
In the case of `COc1ccccc1N1CCN(C(=O)CN(c2ccccc2OC)S(=O)(=O)c2ccccc2)CC1`, the activity change, negative = inhibition is reported as -10.1% (inactive).
For `Cc1ccccc1OCCCn1c(CCNC(=O)C2CCCCC2)nc2ccccc21`, the Potency was 1 µM (active).
For `Cc1ccc(S(=O)(=O)NCC(=O)OCC(=O)Nc2ncc(Cl)cc2Cl)cc1`, the activity change, negative = inhibition was -50.6% (inactive).
With `N#Cc1nc(Nc2ccc(F)cc2)nc(NC2CCCC2)n1` the Potency was 0.126 µM (active).
`Cc1ccc2[nH]c(=O)c(CN(CCO)Cc3nnnn3Cc3ccccc3)cc2c1` was tested, and the activity change, negative = inhibition was -1.03% (inactive).
In the case of `CC(C)(C)c1ccc(S(=O)(=O)c2cnc(SCC(=O)Nc3ccc(F)c(Cl)c3)[nH]c2=O)cc1`, the Potency is reported as 3.98 µM (active).
For `Cc1ccc(OCCNC(=O)CNC(=O)Cc2cccc3ccccc23)cc1`, the activity change, negative = inhibition was -1.3% (inactive).
In the case of `NC(=S)N/N=C/c1ccc(-c2cc(Cl)ccc2Cl)o1`, the Potency is reported as 2 µM (active).
In the case of `CCn1nc(-c2ccccc2C)nc2c(=O)n(C)c(=O)nc1-2`, the Potency is reported as 0.631 µM (active).
In the case of `CCOc1ccc(CN2C(=O)c3ccccc3Sc3ccc(C(=O)NCc4ccc5c(c4)OCO5)cc32)cc1`, the activity change, negative = inhibition is reported as 6.89% (inactive).
In the case of `N#Cc1nc(Nc2cc(F)cc(F)c2)nc(NC2CCCC2)n1`, the Potency is reported as 0.0631 µM (active).
`O=C(CNC(=O)c1ccc([N+](=O)[O-])cc1)OC(C(=O)Nc1cc(C(F)(F)F)ccc1Cl)c1ccccc1` (stereo not drawn) was tested, and the Potency was 12.6 µM (active).
In the case of `O=C(COC(=O)CNC(=O)C1CCCCC1)Nc1cc(C(F)(F)F)ccc1Cl`, the Potency is reported as 2.82 µM (active).
For `CN1C(=O)/C(=N\OC(=O)c2cccc3ccccc23)c2ccccc21`, the Potency was 10 µM (active).
In the case of `CCc1ccc(C(=O)COC(=O)CNC(=O)COc2ccccc2)cc1`, the activity change, negative = inhibition is reported as 35.9% (inactive).
For `Cc1ccc(OCCCn2c(CCCNC(=O)C3CCCCC3)nc3ccccc32)cc1`, the activity change, negative = inhibition was -20.3% (inactive).
With `O=C(Nc1ccccc1)c1ccc2nc(-c3ccco3)c(-c3ccco3)nc2c1` the Potency was 7.94 µM (active).
`Cc1ccc2[nH]c(=O)c(CN(Cc3cccs3)Cc3nnnn3Cc3ccco3)cc2c1` was tested, and the activity change, negative = inhibition was -23% (inactive).
